The values below come from the supplement of paper PMC6555819.

What all share (assay): PBM binding z-score (relative to random genomic background probes); higher = stronger binding; sequences stand for … in GC…GCGATTGACAGCGTAGAATGAAGG
For assay [1], the system named is FXR:RXRa (NR concentration 270 nM, RXRa partner concentration 90 nM). Summed up: (§1)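 Custom Agilent 4×180K protein-binding microarrays carried double-stranded probes, each with a 34-nt variable region. These regions held direct-repeat seeds, single-nucleotide variants, half-site ablations and random human genomic background sequences. Ligand-free nuclear receptor dimers were incubated on the arrays for 1 h, antibodies against each partner (one per run) detected binding, and scanned fluorescence was regression-normalized. Binding z-scores take the random background probes as reference.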

In assay [2] the test system is LXRa:RXRa (NR concentration 270 nM, RXRa partner concentration 90 nM). Summed up: as §1
Assay [3] deals with LXRa homodimer (NR concentration 270 nM). The procedure, abridged:
as §1

The test system of assay [4] is LXRb:RXRa (NR concentration 270 nM, RXRa partner concentration 90 nM). The procedure, abridged:
as §1

Assay [5] concerns LXRb homodimer (NR concentration 270 nM). The procedure, abridged: as §1
In assay [6] the test system is PPARa:RXRa (NR concentration 270 nM, RXRa partner concentration 90 nM). The procedure, abridged:
as §1

The subject of assay [7] is PPARg:RXRa (NR concentration 180 nM, RXRa partner concentration 90 nM). Summed up: as §1
The test system of assay [8] is PPARg:RXRa 270nM:90nM, anti-RXR (NR concentration 270 nM, RXRa partner concentration 90 nM). The procedure, abridged: as §1
For assay [9], the system named is PPARg:RXRa 30nM:10nM, anti-RXR (NR concentration 30 nM, RXRa partner concentration 10 nM). The procedure, abridged:
as §1

Assay [10] relates to PPARg:RXRa 90nM:30nM, anti-RXR (NR concentration 90 nM, RXRa partner concentration 30 nM). The procedure, abridged:
as §1

For assay [11], the system named is PPARg:RXRa DBDmut IVT, anti-RXR (DBD mutation: RXRa K156A/R161A, NR concentration 270 nM, RXRa partner concentration 90 nM). The procedure, abridged:
as §1

Assay [12] relates to PPARg:RXRa IVT, anti-PPARg (NR concentration 270 nM, RXRa partner concentration 90 nM). Summed up: as §1
Assay [13] has as its system PPARg DBDmut:RXRa IVT, anti-PPARg (DBD mutation: PPARg1 K132A/R137A, NR concentration 270 nM, RXRa partner concentration 90 nM). The procedure, abridged:
as §1

Assay [14] has as its system PPARg DBDmut IVT, anti-PPARg (DBD mutation: PPARg1 K132A/R137A, NR concentration 270 nM). Summed up: as §1
Assay [15] concerns PPARg homodimer (NR concentration 180 nM). Summed up: as §1
Assay [16] deals with PXR:RXRa (NR concentration 270 nM, RXRa partner concentration 90 nM). Summed up:
as §1

In assay [17] the test system is PXR homodimer (NR concentration 270 nM). Summed up:
as §1

Assay [18] relates to RARa:RXR (NR concentration 270 nM, RXRa partner concentration 90 nM). Summed up: as §1
Assay [19] deals with RARa homodimer (NR concentration 270 nM). Summed up: as §1
Assay [20] concerns RARb:RXRa (NR concentration 270 nM, RXRa partner concentration 90 nM). Summed up:
as §1

For TCTGCTAGGTCAACCATGGTCAGCTAATCTGCTA, the PBM binding z-score is 4.32 in assay [1]; 3.21 in assay [2]; -0.0391 in assay [3]; 2.21 in [4]; 0.102 in assay [5]; 3.52 in [6]. For the same sequence, the PBM binding z-score in assay [7] is 2.98; in assay [8] it was 3.44; in [9], 2.15; in assay [10], 2.95; in [11] it was 4.75; in [12], 4.6. Moreover, the PBM binding z-score in assay [13] is -0.545; in [14], -0.0168; in assay [15] it was 1.65; in [16] it was 2.47; in assay [17], -0.872; in assay [18], 2.3. Further, the PBM binding z-score in assay [19] is -0.434; in assay [20], 4.21.

Turning to TTACTAAGGTGAAAGGTCGTTGATGCACGCCTTG, the PBM binding z-score is 4.62 in assay [1]; 4.06 in [2]; 0.805 in assay [3]; 3.47 in assay [4]; -0.065 in [5]; 5.91 in [6]. Moreover, the PBM binding z-score in [7] was 9.26; in assay [8], 8.57; in [9] it was 8.09; in assay [10] it was 9.29; in assay [11] it was 4.24; in assay [12] it was 5.63. For the same sequence, the PBM binding z-score in assay [13] worked out at 1.41; in assay [14], 1.35; in [15], 2.47; in [16], 4.61; in assay [17] it was 0.84; in [18], 6.79. Also, the figures for the PBM binding z-score in assay [19] and in [20] were 0.463 and 3.51, respectively.

For TTGCCTAGGTCATGGGCCAGTATACCACGCGAAC, the PBM binding z-score was 4.71 in assay [1]; 3.43 in assay [2]; 0.623 in assay [3]; 2.49 in [4]; -0.439 in [5]; 4.25 in assay [6]. Also, the PBM binding z-score in assay [7] was determined as 3.7; in assay [8], 3.59; in [9], 0.614; in assay [10], 2.48; in assay [11], 1.44; in assay [12] it was 3.33. Also, the PBM binding z-score in assay [13] was 0.457; in [14] it was 0.0191; in assay [15], 0.932; in assay [16], 1.95; in [17], -0.21; in assay [18], 2.8. Besides, the PBM binding z-score in assay [19] is -0.254; in assay [20], 4.07.

Take TCTGCTTGGTCAGTTGGTCAGCTAACGAGCTGCC: the PBM binding z-score in [1] was -0.433; in assay [2] it was -0.4; in assay [3] it was -1.02; in [4] it was -0.763; in [5], -0.0318; in assay [6], -0.161. Besides, the PBM binding z-score in assay [7] was -1.11; in assay [8] it was 0.771; in assay [9] it was 1.04; in [10], 0.933; in [11], 0.546; in assay [12], 0.646. Further, the PBM binding z-score is -0.341 in assay [13]; 0.287 in assay [14]; -1.35 in assay [15]; -0.535 in assay [16]; -1.14 in [17]; -0.645 in assay [18]. Besides, the PBM binding z-score in assay [19] was -1.41; in assay [20], 0.775.

For CATACAGGGTCAGCTAGGCCAGAGTCGGGACGGC, the PBM binding z-score in [1] was 4.49; in assay [2] it was 3.06; in assay [3], -0.0518; in assay [4], 1.97; in [5], 0.537; in assay [6], 4.21. In addition, the PBM binding z-score is 3.11 in [7]; 3.03 in [8]; 0.551 in [9]; 1.92 in assay [10]; 1.33 in [11]; 2.55 in assay [12]. For the same sequence, the PBM binding z-score in assay [13] was 0.623; in assay [14] it was 0.297; in assay [15], 2.62; in [16], 2.15; in [17], -0.0453; in [18], 3.26. In addition, the PBM binding z-score in assay [19] is 0.539; in assay [20], 4.13.

With AGTGAAAGTTCACTAGGTAACGTAAGATTCAGCT, the PBM binding z-score in assay [1] was determined as 4.44; in [2] it was 5.02; in assay [3] it was 3.08; in assay [4], 2.88; in [5] it was 0.454; in assay [6], 4.5. Moreover, the PBM binding z-score in [7] worked out at 6.12; in assay [8] it was 6.07; in [9], 3.52; in assay [10], 5.3; in [11], 2.6; in assay [12], 4.86. Moreover, the PBM binding z-score in assay [13] stood at 1.41; in assay [14], 0.57; in assay [15], 2.04; in assay [16] it was 3.61; in assay [17], 2; in assay [18] it was 3.07. Also, the PBM binding z-score in assay [19] worked out at 0.607; in assay [20], 4.44.

For the sequence GCGGCTAGGTCAACTGATGGTCAGCTAAAGCTCG, the PBM binding z-score is 4 in [1]; 2.78 in assay [2]; 0.177 in [3]; 1.99 in assay [4]; -0.808 in assay [5]; 3.56 in assay [6]. Moreover, the PBM binding z-score in assay [7] stood at 2.23; in assay [8], 2.36; in [9] it was 0.0288; in assay [10] it was 1.44; in assay [11], 3.34; in assay [12] it was 3.06. The PBM binding z-score in assay [13] is -0.724; in [14] it was -1.01; in [15] it was 1.76; in assay [16], 1.59; in assay [17] it was -0.666; in assay [18], 2.84. Moreover, the PBM binding z-score in assay [19] was -0.107; in assay [20], 4.36.
